About 83,000 compounds went through this panel and 20% of them were active in at least one assay; those are over-represented in the sample as a whole.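 Cell lines were cultured in 96-well plates, exposed to a single compound concentration, and assessed for percent growth 48 hours later.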 Unmarked numbers belong to inactive results. The source made the active and inactive calls. How the source made its calls: active means growth percent below 10; inactive means the rest.
Assays:
Test in all cases: NCI-60 one-dose screen, 48 h (100 = growth as untreated, 0 = no growth, -100 = all killed)
Conditions in all cases: 10 µM unless noted
SK-MEL-2 melanoma = tested on: SK-MEL-2 melanoma
EKVX NSCLC = tested on: EKVX NSCLC
SN12C renal = tested on: SN12C renal
UO-31 renal = tested on: UO-31 renal
TK-10 renal = tested on: TK-10 renal
ACHN renal = tested on: ACHN renal
CAKI-1 renal = tested on: CAKI-1 renal
A498 renal = tested on: A498 renal
CCRF-CEM leukemia = tested on: CCRF-CEM leukemia
SR leukemia = tested on: SR leukemia
OVCAR-8 ovarian = tested on: OVCAR-8 ovarian
OVCAR-5 ovarian = tested on: OVCAR-5 ovarian
SK-OV-3 ovarian = tested on: SK-OV-3 ovarian
OVCAR-3 ovarian = tested on: OVCAR-3 ovarian
HS 578T breast = tested on: HS 578T breast
NCI/ADR-RES ovarian = tested on: NCI/ADR-RES ovarian
MOLT-4 leukemia = tested on: MOLT-4 leukemia
RPMI-8226 leukemia = tested on: RPMI-8226 leukemia
OVCAR-4 ovarian = tested on: OVCAR-4 ovarian
IGROV1 ovarian = tested on: IGROV1 ovarian

Row | Compound | growth (SK-MEL-2 melanoma) | growth (EKVX NSCLC) | growth (SN12C renal) | growth (UO-31 renal) | growth (TK-10 renal) | growth (ACHN renal) | growth (CAKI-1 renal) | growth (A498 renal) [%] | growth (CCRF-CEM leukemia) | growth (SR leukemia) | growth (OVCAR-8 ovarian) | growth (OVCAR-5 ovarian) | growth (SK-OV-3 ovarian) | growth (OVCAR-3 ovarian) | growth (HS 578T breast) | growth (NCI/ADR-RES ovarian) | growth (MOLT-4 leukemia) | growth (RPMI-8226 leukemia) | growth (OVCAR-4 ovarian) | growth (IGROV1 ovarian)
1 | O=C(Oc1ccccc1)C(Br)C(Br)c1ccccc1 (stereo unspecified) | 95.3% | 136% | 109% | 93.3% | 83% | 78.2% | -66.7% (active) | 91.3 | -28.7% (active) | -23.6% (active) | 103% | 102% | 114% | -47% (active) | 85.9% | 113% |  |  |  | 
2 | O=C1C2C(C(=O)N1CC[Se][Se]CCN1C(=O)C3C(C1=O)[C@H]1C=C[C@@H]3C1)[C@H]1C=C[C@@H]2C1 (stereo partly specified) | -53.3% (active) | -56% (active) | 3.39% (active) | -84.4% (active) | -70.2% (active) | -52.2% (active) | -87.7% (active) |  | 2.3% (active) | 4.3% (active) | -80.7% (active) | -15.4% (active) | -50% (active) | -58% (active) | -11.4% (active) | -10.9% (active) | 1.28% (active) | -43.7% (active) | -33.3% (active) | -47.2% (active)
3 | N#Cc1c(-c2ccccc2)cc(-c2ccccc2)n(CCCCC(=O)O)c1=O | 96.6% | 89.4% | 96.8% | 86% | 99.9% | 100% | 86.8% |  | 87.7% | 65.1% | 96% | 98% | 136% | 101% | 101% | 80.5% | 107% | 96.2% | 115% | 102%
4 | NS(=O)(=O)c1ccc(-n2ncc3c(SCc4ccccc4)ncnc32)cc1 | 99.8% | 107% | 98.8% | 98.5% | 89.4% | 98% | 26.3% | 111 |  |  | 96.1% | 99.7% | 108% | 99.4% | 97.3% | 101% | 50.3% | 91.9% | 104% | 85.9%
5 | O=c1ccn(C2CC=C(CO)O2)c(=O)[nH]1 (stereo unspecified) | 105% | 105% | 92.1% | 110% | 100% | 109% | 63.1% | 101 | 90.4% |  | 103% | 102% | 102% | 107% | 112% | 116% |  | 84.5% | 110% | 86.2%
6 | c1ccc(Nc2ccc(Nc3nc(-c4ccccc4)nc4ccccc34)cc2)cc1 | 83.1% | 87.1% | 87.9% | 63.7% | 98.5% | 81.3% | 71.2% |  | 52.7% | 52.1% | 76.3% | 81.5% | 107% | 101% | 92.9% | 79% | 53% | 48.9% | 94.1% | 96.7%
7 | O=[N+]([O-])c1ccc2[nH]cc(-c3c4ccccc4cc4[nH]c5ccc([N+](=O)[O-])cc5c34)c2c1 | 2.23% (active) | 39.4% | 36.7% | 13.2% | 58.7% | 15.4% | 25.3% |  | 7.25% (active) | 10.2% |  | 67.8% | 64.4% | -7.76% (active) | 30.4% | 8.13% (active) | 6.8% (active) | 11.6% | 26.7% | 18.7%
8 | CCN1CCN(c2nc(NNC(=O)Cc3ccccc3)nc(N3CCN(C(c4ccccc4)c4ccccc4)CC3)n2)CC1 | 37.6% | 75.7% | 77.9% | 61.7% | 89.1% | 86.4% | 39.5% |  | 42.6% | -22.3% (active) | 64.4% | 102% | 114% | 46.2% | 96.1% | 90.4% | 38.5% | 36.6% | 86.6% | 64.1%
